Data as given in PubChem BioAssay (EPA / NIEHS).
Several values for one entry are separate records, joined by “and”; a condition that tells them apart may be missing. Identical values can stand only once. Inconclusive results are not listed. A structure can be active in one record and inactive in another. Activity calls are given as the source filed them. The calls were made as follows: active = hit-call score of the fitted dose curve at least 0.9, where 1 is the maximum; inconclusive = response in the unintended direction; inactive = score below 0.9.

Each compound was assayed against Nuclear receptor subfamily 1 group I member 2 (Homo sapiens) (UniProt O75469) (assay: NVS_NR_hPXR: NovaScreen (NVS) Nuclear Receptor Binding Assay for human Pregnane X Receptor (PXR) (AID 2283365);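 also: a drop in FRET signal versus DMSO baseline means the compound binds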).
Sequence of Nuclear receptor subfamily 1 group I member 2 (Homo sapiens) (O75469 whole entry, looked up): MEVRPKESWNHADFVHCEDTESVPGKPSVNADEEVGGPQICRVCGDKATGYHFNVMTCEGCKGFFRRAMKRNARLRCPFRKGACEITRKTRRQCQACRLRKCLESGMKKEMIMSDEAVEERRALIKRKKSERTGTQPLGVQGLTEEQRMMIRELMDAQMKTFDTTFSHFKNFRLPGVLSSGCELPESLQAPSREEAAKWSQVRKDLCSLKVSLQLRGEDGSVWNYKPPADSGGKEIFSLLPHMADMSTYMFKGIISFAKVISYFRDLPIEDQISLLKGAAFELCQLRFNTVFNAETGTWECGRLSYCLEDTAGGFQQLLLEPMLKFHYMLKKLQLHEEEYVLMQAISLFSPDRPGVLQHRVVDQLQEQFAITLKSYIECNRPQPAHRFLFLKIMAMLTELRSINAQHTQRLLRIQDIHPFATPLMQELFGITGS
Protocol: NVS_NR_hPXR is a biochemical, single-readout assay that uses extracted gene-proteins in a cell-free assay. Measurements were taken 2 hours after chemical dosing in a 384-well plate.NVS_NR_hPXR is one of one assay component(s) measured or calculated from the NVS_NR_hPXR assay. It is designed to make measurements of fluorescent resonance energy transfer, a form of binding reporter, as detected with fluorescent resonance energy transfer signals by Time-Resolved Fluorescence Resonance Energy Transfer (TR-FRET) technology.Data from the assay component NVS_NR_hPXR was analyzed into 1 assay endpoint. This assay endpoint, NVS_NR_hPXR, was analyzed in the positive analysis fitting direction relative to DMSO as the negative control and baseline of activity. Using a type of binding reporter, loss-of-signal activity can be used to understand changes in the binding as they relate to the gene NR1I2. Furthermore, this assay endpoint can be referred to as a primary readout, because the performed assay has only produced 1 assay endpoint. To generalize the intended target to other relatable targets, this assay endpoint is annotated to the nuclear receptor intended target family, where the subfamily is non-steroidal.
Binding assays used specific radioligands (tritiated, iodinated) with non-radioactive competitive displacement ligands in agonist or antagonist protocols (as indicated) and various reference compounds and inhibitors to titrate specific binding to receptors and transporters. Most enzyme assays (CYPs, kinases, phosphatases, proteases, HDACs) used recombinant protein and specific substrates (fluorescence mostly, some colorimetric and radioactive) and inhibitors, followed by a biochemical separation of substrate and product. All assays for the biochemical HTS were initially run in duplicate at a single concentration (10 uM for CYP450 assays and 25 uM for all others). […] Each assay was run with positive and negative controls, and concurrent controls on every plate. The follow-up (secondary) screen tested active chemical-pairs in concentration series, as well as a few additional assays not tested in the primary screen, some selected negative inactives, and several cases re-run in the concentration series for confirmatory purposes.
For N[C@@H](Cc1cc(I)c(Oc2ccc(O)c(I)c2)c(I)c1)C(=O)O, the outcome was “inactive”.
In the case of C[C@]12CC[C@@H]3c4ccc(O)cc4C[C@@H](CCCCCCCCCS(=O)CCCC(F)(F)C(F)(F)F)[C@H]3[C@@H]1CC[C@@H]2O (stereo partly specified), the outcome is reported as “inactive”.
In the case of CC(C)(c1ccc(O)cc1)c1ccc(O)cc1, the outcome is reported as “inactive” and the AC50 is reported as 8.08 µM (active) and 10.9 µM (active).
With CC(=O)S[C@@H]1CC2=CC(=O)CC[C@]2(C)[C@H]2CC[C@@]3(C)[C@@H](CC[C@@]34CCC(=O)O4)[C@H]12 the outcome was “inactive” and the AC50 was 25 µM (active).
In the case of C#C[C@]1(O)CC[C@H]2[C@@H]3CCC4=CC(=O)CC[C@@H]4[C@H]3CC[C@@]21CC, the outcome is reported as “inactive”.
O=C(c1ccccc1)C1CCCCC1 was tested, and the outcome was “inactive”.
In the case of COCCO, the AC50 is reported as 3.84 µM (active).
For C[C@]12C[C@H](O)[C@H]3[C@@H](CCC4=CC(=O)CC[C@@]43C)[C@@H]1CC[C@@H]2C(=O)CO, the outcome was “inactive”.
In the case of S=C(S)NCCNC(=S)S.[Mn+2].[S-]C([S-])=NCCN=C([S-])[S-].[Zn+2], the AC50 is reported as 5.33 µM (active) and 1.52 µM (active).
